Data reported in PubChem BioAssay (NCATS).
Results filed as inconclusive are left out. Calls of active or inactive are those of the source. Calls come from the whole dose curve; as a rule, active = well fitted cell-killing curve with a large enough effect; inconclusive = small, poorly fitted or top-dose-only effect; inactive = flat fitted curve, though single readings scatter.
Potency is the fitted concentration of half-maximal effect.

Experiment: qHTS of pediatric cancer cell lines to identify multiple opportunities for drug repurposing: Confirmatory screen for BT-12 cells (AID 1347112);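 note: viability read after 48 h of compound exposure; nearly all actives have a fitted effect of over 55% in size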
Conditions: BT-12 rhabdoid tumor cells, viability; series mostly up to 45.9 µM
Text: Drug repurposing or repositioning has been offered as a strategy for drug development in oncology programs. This approach has special potential for childhood cancers and other rare or orphan diseases, where the expected return on new drug development has been a disincentive to pharmaceuticals.
In this project we exploit the poly-pharmacology of drugs to discover new indications via phenotypic screening of a panel of 19 well-characterized cell lines derived from solid tumors seen in children and adolescents. The goal is to identify approved drugs with previously unrecognized anticancer properties that has the potential to reveal new mechanisms and biological processes involved in carcinogenesis or drug resistance. We employed a titration-based paradigm (quantitative high-throughput screening or qHTS), where all compounds were tested at multiple concentrations for their effect on cell viability. Concentration-response curves (CRCs) were derived directly from the primary screen, and both potency and efficacy values were used to identify compounds with robust bioactivity profiles. We screened the NIH Chemical Genomics Center (NCGC) Pharmaceutical Collection (NPC) and Mechanism Interrogation Plate (MIPE) small molecule collections of approved and investigational compounds against these cell lines; and measured metabolically active cells after 48 hours of compound treatment as a proxy for cell viability.
Assay Submitter: Nathalia J. Martinez, National Center for Advancing Translational Sciences, National Institutes of Health, Rockville, MD, USA; email: natalia.martinez@nih.gov
[1] Shen, M et al. Quantitative high-throughput phenotypic screening of pediatric cancer cell lines identifies multiple opportunities for drug repurposing. Oncotarget 2017 Dec 19;9(4):4758-4772. PMID 29435139.
The cells were obtained from University of North Carolina (UNC), Pediatric Preclinical Testing Program (PPT), and Coriell Institute (CI).
qHTS cell viability assay:
Cells were assayed in growth media at a density of 500-1,000 cells/well. Five microliters of cells were dispensed into 1,536-well, white, solid-bottom, TC-treated plates (Greiner Bio One) using a multidrop dispenser and incubated at 37 degrees C, 5% CO2, under a humidified atmosphere for 5 hours. Twenty-three nanoliters of compounds and controls (neutral control DMSO or positive control bortezomib at final concentration of 2.3 µM) were subsequently transferred by Kalypsys pintool. For primary screens, the MIPE collection was tested at 11-point dilutions (final concentrations range from 0.78 nM to 46 µM) and the NPC collection at 8-point dilutions (final concentrations range from 0.59 nM to 46 µM). Compounds tested in follow-up screens were assayed at 11-point dilutions. Cells were incubated for 48 hours, followed by addition of 3 µL of CellTiter-Glo (Promega). After a 15 min incubation at room temperature, samples were analyzed for luminescence intensity using a ViewLux High-throughput CCD imager equipped with clear filters.
For `CCC(C=C[C@@H]1OC(=O)C=C[C@H]1C)=C[C@H](C)CC=CC(C)=C[C@@H](C)C(=O)[C@@H](C)[C@H](O)[C@@H](C)CC(C)=CC(=O)O`, the Potency was 0.0161 µM (active). In the case of `Oc1ccc(-c2ccc(-c3cc(Nc4cccc(CNC5CC5)c4)n[nH]3)cc2)c(O)c1`, the Potency is reported as 8.27 µM (active). For `COc1cccc2c1C(=O)c1c(O)c3c(c(O)c1C2=O)C[C@@](O)(C(=O)CO)C[C@H]3O[C@H]1C[C@H](N)[C@H](O)[C@H](C)O1`, the Potency was 1.47 µM (active). With `Cc1ncc(-c2ccnc(Nc3ccc(S(C)(=O)=O)cc3)n2)n1C(C)C` the Potency was 3.29 µM (active). In the case of `Cc1[nH]c(C=C2C(=O)Nc3ccccc32)c(C)c1CCC(=O)O`, the Potency is reported as “inactive”. In the case of `COC(=O)[C@@H]1[C@H]2C[C@@H]3c4[nH]c5ccccc5c4CCN3C[C@@H]2CC[C@@H]1O`, the Potency is reported as “inactive”. In the case of `CS[C@H]1SC[C@@H]2C(=O)N(C)[C@H](C(C)C)C(=O)OC[C@H](NC(=O)c3cnc4ccccc4n3)C(=O)N[C@H](C)C(=O)N(C)[C@@H]1C(=O)N(C)[C@H](C(C)C)C(=O)OC[C@H](NC(=O)c1cnc3ccccc3n1)C(=O)N[C@H](C)C(=O)N2C`, the Potency is reported as 0.0093 µM (active). In the case of `CN(CC(=O)N(Cc1ccc(C2CCCCC2)cc1)c1ccc(C(=O)O)c(O)c1)S(=O)(=O)c1c(F)c(F)c(F)c(F)c1F`, the Potency is reported as “inactive”. For `O=C1NCCc2[nH]c(-c3ccncc3)cc21`, the Potency was 2.33 µM (active). With `CC(=O)O[C@H]1C[C@@H]2CC[C@H]3[C@H]4C[C@H]([N+]5(C)CCCCC5)[C@@H](OC(C)=O)[C@@]4(C)CC[C@@H]3[C@@]2(C)C[C@H]1N1CCCCC1` the Potency was 7.37 µM (active). With `C=CCNC1=C2C[C@@H](C)C[C@H](OC)[C@@H](O)[C@@H](C)C=C(C)[C@H](OC(N)=O)[C@@H](OC)C=CC=C(C)C(=O)NC(=CC1=O)C2=O` the Potency was “inactive”. In the case of `COc1cc([C@@H]2c3cc4c(cc3[C@@H](O[C@@H]3O[C@@H]5CO[C@@H](c6cccs6)O[C@@H]5[C@H](O)[C@@H]3O)[C@H]3COC(=O)[C@H]23)OCO4)cc(OC)c1O`, the Potency is reported as 3.69 µM (active). For `CNC(=O)c1ccc(Nc2cc(Nc3ccccc3S(=O)(=O)C(C)C)c3cc[nH]c3n2)nc1`, the Potency was 13.1 µM (active). For `COc1ccc(C=Cc2cc(OC)c(OC)c(OC)c2)cc1NC(=O)[C@H](N)CO`, the Potency was 0.117 µM (active). With `CCS(=O)(=O)Nc1ccc2[nH]c(O)c(C(=Nc3ccc(CN4CCCCC4)cc3)c3ccccc3)c2c1` the Potency was 18.5 µM (active). For `CC(C(C)N1CC(=O)NC(=O)C1)N1CC(=O)NC(=O)C1` (stereo not given), the Potency was “inactive”. With `CC1(C)O[C@@H]2C[C@H]3[C@@H]4CCC5=CC(=O)C=C[C@]5(C)[C@@H]4[C@@H](O)C[C@]3(C)[C@]2(C(=O)CO)O1` the Potency was “inactive”. In the case of `CCc1cnn2c(NCc3ccc[n+]([O-])c3)cc(N3CCCC[C@@H]3CCO)nc12`, the Potency is reported as “inactive”. For `CC(C)N1[N]C(=C2C=c3cc(O)ccc3=N2)c2c(N)ncnc21`, the Potency was 13.1 µM (active). In the case of `Cn1cc(-c2cnn3c(N)c(Br)c([C@H]4CCCNC4)nc23)cn1`, the Potency is reported as “inactive”. In the case of `CC(=O)[C@]1(O)Cc2c(O)c3c(c(O)c2[C@@H](O[C@H]2C[C@H](N)[C@@H](O)[C@H](C)O2)C1)C(=O)c1ccccc1C3=O`, the Potency is reported as 4.14 µM (active). In the case of `C=CC(=O)Nc1cccc(Nc2nc(NC3CCC(N(C)C)CC3)nc3c2ncn3C(C)C)c1` (stereo not given), the Potency is reported as 1.17 µM (active). In the case of `C[C@@]12C(=O)OC(=O)[C@@]1(C)C1CCC2O1`, the Potency is reported as 8.27 µM (active). In the case of `Oc1cc(-c2nc(-c3ccccc3)[nH]c2-c2ccncc2)ccc1Cl`, the Potency is reported as 2.33 µM (active). For `CC(C)(N)c1ccc(-c2nc3ccccc3nc2-c2ccccc2)cc1`, the Potency was 0.928 µM (active). For `CCN(CC)Cc1ccc2cc(COC(=O)Nc3ccc(C(=O)NO)cc3)ccc2c1`, the Potency was “inactive”. With `COc1cc2c(cc1OC)[C@@H]1C(=O)c3ccc4c(c3O[C@@H]1CO2)C=CC(C)(C)O4` the Potency was 1.31 µM (active). In the case of `C[C@H](NCc1ccc2c(c1)nc(NC(=O)c1ccc(-c3cn[nH]c3)s1)n2CCc1ccccc1)C(C)(C)C`, the Potency is reported as 2.93 µM (active). With `COc1ccc(C(C)=O)c(O)c1` the Potency was “inactive”. For `COC[C@H](NC(=O)c1cnc(C)s1)C(=O)N[C@@H](COC)C(=O)N[C@@H](Cc1ccccc1)C(=O)[C@@]1(C)CO1`, the Potency was 0.414 µM (active). For `C[C@@H](Oc1ccc2[nH]nc(C=Cc3cnn(CCO)c3)c2c1)c1c(Cl)cncc1Cl`, the Potency was 23.3 µM (active). With `C[N+](C)([O-])CCNc1ccc(NCC[N+](C)(C)[O-])c2c1C(=O)c1c(O)ccc(O)c1C2=O` the Potency was “inactive”. In the case of `Cc1cnc(Nc2ccc(N3CCN(C)CC3)cc2)nc1Nc1cccc(S(=O)(=O)NC(C)(C)C)c1`, the Potency is reported as 16.5 µM (active). In the case of `CC(C)C[C@H](NC(=O)CNC(=O)c1cc(Cl)ccc1Cl)B1OC(=O)CC(CC(=O)O)(C(=O)O)O1` (stereo not given in full), the Potency is reported as 0.414 µM (active). In the case of `CC(=O)NCC(=O)N1[C@H]2CC[C@H]1c1cc(Nc3ncc(C(F)(F)F)c(NC4CCC4)n3)ccc12`, the Potency is reported as 16.5 µM (active). In the case of `Nc1ncn([C@@H]2O[C@H](CO)[C@@H](O)[C@@H]2O)c(=O)n1`, the Potency is reported as 18.5 µM (active). For `CC(C)NC[C@@H](C(=O)N1CCN(c2ncnc3c2[C@H](C)C[C@H]3O)CC1)c1ccc(Cl)cc1`, the Potency was “inactive”. With `Nc1nc2c(c(=O)[nH]1)N(C=O)[C@H](CNc1ccc(C(=O)N[C@@H](CCC(=O)O)C(=O)O)cc1)CN2` the Potency was “inactive”. In the case of `COc1cccc2c1C(=O)c1c(O)c3c(c(O)c1C2=O)C[C@@](O)(C(=O)CO)C[C@@H]3O[C@H]1C[C@H](N)[C@@H](O)[C@H](C)O1`, the Potency is reported as 0.585 µM (active). With `Cn1cnc(=N)c2[nH]cnc21` the Potency was “inactive”.
